# Most compounds without a hit are left out; they make up all but 3.4% or so of the library.
# FBW7 act: human FBW7 E3 ligase activation, primary screen; Q969H0; AlphaScreen FBW7–phospho-cyclin E peptide binding, activator screen; normalized activity (activation), % at 26.1 µM; 650,000 tested, 0.13% active; in the data active means normalized activity above about 1.9%;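 further: purified mutant Fbw7 with reduced substrate affinity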
# GPR151 ag: activates the human receptor GPR151 | Q8TDV0 | PathHunter beta-arrestin GPR151 cells, luminescence | activation, % at 11.2 µM | 650,000 tested, 1% active | AID 1508602; in the data active means activation above about 4.9%;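 further: 0% = median of compound wells and 100% = cells with positive control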
# TEAD-YAP inh: TEAD-YAP interaction inhibition | 640,000 tested, 1.4% active | inhibition, % at 9.12 µM | HEK-TIYL cells, TEAD-Gal4/YAP UAS-luciferase luminescence | AID 1259422; in the data active means inhibition above about 32%;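 further: 0% = median of test compound wells and 100% = reference inhibitor wells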
# MITF inh: blocks human microphthalmia-associated transcription factor. AlphaScreen MITF homodimerization, bead proximity signal. inhibition, % at 2.6 µM. 650,000 tested, 0.91% active. AID 1259374; in the data active means inhibition above about 50%;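 further: 0% = vehicle wells with protein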
# Target sequence (O75030 whole entry, looked up): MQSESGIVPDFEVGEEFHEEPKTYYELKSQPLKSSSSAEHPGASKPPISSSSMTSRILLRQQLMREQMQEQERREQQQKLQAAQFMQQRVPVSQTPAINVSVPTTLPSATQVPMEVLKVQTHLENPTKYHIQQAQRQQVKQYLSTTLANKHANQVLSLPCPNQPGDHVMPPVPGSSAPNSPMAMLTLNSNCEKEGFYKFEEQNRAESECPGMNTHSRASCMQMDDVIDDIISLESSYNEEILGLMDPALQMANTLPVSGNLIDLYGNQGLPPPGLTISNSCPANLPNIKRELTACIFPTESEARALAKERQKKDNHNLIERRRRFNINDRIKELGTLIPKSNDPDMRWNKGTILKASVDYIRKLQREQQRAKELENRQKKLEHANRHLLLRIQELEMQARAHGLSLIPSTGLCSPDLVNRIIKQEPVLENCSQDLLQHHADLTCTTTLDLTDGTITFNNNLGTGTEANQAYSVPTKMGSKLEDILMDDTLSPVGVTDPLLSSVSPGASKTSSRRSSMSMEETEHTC
# * = called active by the depositor.
SMILES,FBW7 act,GPR151 ag,TEAD-YAP inh,MITF inh
CC(C)(c1ccccc1)c1ccc(OCC(O)CN2CCCCC2)cc1 (configuration not stated),0,0,-3,3
COC(=O)c1ccccc1NC(=O)C/C(C)=N/NC(=O)CC#N,0,3,2,7
Oc1ccc(CCNc2nc(NC3CCC(O)CC3)nc3c2ncn3-c2ccsc2)cc1 (configuration not stated),0,-2,48*,-4
COCCn1c(SCC(=O)Nc2cccc(C)c2)nnc1-c1c[nH]c2ccccc12,0,0,3,1
COC(=O)Oc1ccc2c(=O)c(-c3ccccc3OC)coc2c1,1,0,-14,11
N#CC1=C2SCC(O)(c3ccccc3)N2C(=O)CC1c1cccs1 (configuration not stated),0,-1,42*,-1
O=C(OCN1C(=O)c2ccccc2C1=O)c1ccc(Cl)cc1Cl,0,0,6,3
CCc1ccc(-c2cc(C(=O)N3CCN(c4ncccn4)CC3)c3ccccc3n2)s1,0,1,33*,-14
Cc1ccccc1OCC(=O)NNC(=O)Nc1ccc(Cl)cc1,1,0,59*,-4
